High-throughput results from PubChem.
TSHR ag = qHTS Assay for Agonists of the Thyroid Stimulating Hormone Receptor; actives 0.48% (n = 73,000); Potency, µM (series often up to 57.1 µM), for the others: at the highest dose activation, actives largely listed as activators; AID 926, 2007; Thyrotropin receptor (Homo sapiens), P16473; HEK293-CNG-TSHR cells (CNG channel as cAMP sensor), membrane potential dye, cAMP; active = well fitted activation curve with a large enough effect in the main read-out, with a control signal flat, not every such curve was filed as active; inconclusive = small, poorly fitted or top-dose-only effect, or a change in a side signal; inactive = no such curve, though single readings can be large or run the other way; % of control where 0% means no effect;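 note: the control signal comes from parental cells without the receptor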
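HEK 293 cells stably expressing TSHR and a modified CNG channel, with CNG-only parental cells as counterscreen, were preloaded 60 min at room temperature with membrane potential dye containing 100 uM RO 20-1724. Compound exposure was 30 min, and depolarization was read as fluorescence at 590 nm.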
Caspase-1 inhib = qHTS Assay for Allosteric/Competitive Inhibitors of Caspase-1; actives 0.03% (n = 75,000); Caspase-1 enzyme, Ac-WEHD-AFC fluorogenic rate; AID 900, 2007; P29466; Potency, µM (series often up to 57.5 µM), without a hit: at the top dose activity change, negative = inhibition, most hits filed as inhibitors;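 note: plate controls were vehicle for no effect and no substrate for full effect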
Caspase-7 inhib = qHTS Assay for Allosteric/Competitive Inhibitors of Caspase-7 | P55210 | recombinant caspase-7, Ac-DEVD-AFC fluorescence rate | Potency, µM (doses to about 57.5 µM), without a hit: at the highest dose activity change, negative = inhibition, actives largely listed as inhibitors | actives 0.02% (n = 75,000) | AID 889, 2007; active = well fitted inhibition curve with a large enough effect in the main read-out, with a control signal flat, not every such curve was filed as active; inconclusive = small, poorly fitted or top-dose-only effect, or a change in a side signal; note: % of control where 0% means no effect
HEK293 cAMP cs = qHTS Assay for Agonists of the Thyroid Stimulating Hormone Receptor: Activators of Intracellular cAMP Concentrations in Parental HEK 293; parental HEK293 CNG cAMP sensor, membrane potential fluorescence; Potency, µM (titrated, usually from 57.1 µM), for inactives: top-dose activation, most hits filed as activators; actives 2.5% (n = 73,000); AID 938, 2007; note: % of control where 0% means no effect; nearly all actives have a fitted effect of over 55% in size
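Parental HEK 293 cells stably expressing a modified CNG channel (no TSHR) report cAMP rise as membrane depolarization. Membrane potential dye with 100 uM RO 20-1724 was loaded for 60 min at room temperature, then compound added for 30 min; fluorescence read at 590 nm.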
The depositor's hits bear a star; ? = inconclusive; · = no result given; [ ] = another dose, or the depositor's remark. An excerpt weighted towards active compounds, which were near 2.6% of everything screened. Unless noted, calls come from the whole dose curve; as a rule, active = well fitted curve in the direction sought with a large enough effect; inconclusive = small, poorly fitted or top-dose-only effect, or another doubt; inactive = no such curve, though single readings can be large; an effect the other way counts as inactive or inconclusive. Potency is the fitted concentration of half-maximal effect.

SMILES | TSHR ag | Caspase-1 inhib | Caspase-7 inhib | HEK293 cAMP cs
COCCCn1c2nc3ccccc3nc2c2c(=O)n(Cc3ccc(Cl)cc3)cnc21 | 11% | 2% | -3% | 17%
CC(C)C(OC(=O)c1ccco1)C(=O)NCc1ccccc1 (stereo not given) | ? | -3% | -1% | 25µM*
CCc1c(C)nc2cc(-c3cc(OC)cc(OC)c3)nn2c1N1CCCC1 | ? | -3% | -7% | 20µM*
CCOC(=O)Nc1ccc2c(c1)N(C(=O)N(CC)CC)c1ccccc1CC2 | 3.2µM* | -2% | -2% | 6%[11.4 µM]
O=C(NCc1ccc2c(c1)OCO2)c1nn(-c2ccccc2)c(=O)c2ccccc12 | ? | -3% | -1% | 25µM*
CCOC(=O)C1=C(C)OC(N)=C(C#N)C1C1CCCCC1 (stereo not given) | ? | -1% | -1% | 25µM*
CS(=O)(=O)N1CCC2(CCCN(C(=O)Nc3cccc(F)c3)C2)CC1 | 3% | 1% | -2% | 15%
Nn1c(SCc2cn3ccsc3n2)nnc1-c1ccncc1 | 4% | -2% | 2% | 0%
O=C(C1CC1)N1CCc2cc(Br)cc(S(=O)(=O)NCC3COc4ccccc4O3)c21 (stereo not given) | ? | 1% | 0% | 16µM*
COC(=O)C1=C(C)N(Cc2ccccc2)C2=C(C(C)=O)C[C@@](O)(C(=O)OC)C(=O)N2C1c1ccccc1 (stereo not given in full) | -6%[11.4 µM] | 0%[11.5 µM] | 0%[11.5 µM] | 19%[11.4 µM]
O=c1c(O)c(-c2ccc(O)c(O)c2)oc2c(OC[C@@H]3O[C@@H](O)[C@@H](O)[C@H](O)[C@H]3O)c(O)cc(O)c12 | · | 1% | -3% | ·
COc1cc2c(cc1O)CC[C@@H]1[C@@H]2CC[C@@]2(C)[C@H](O)CC[C@H]12 | ? | 1% | 0% | ?
CCSc1nnc(-c2cccc(S(=O)(=O)N(C)C)c2)n1-c1cc(OC)ccc1OC | ? | 1% | 0% | 5µM*
N#Cc1c(C(F)(F)F)cc(-c2ccco2)nc1SCc1ccccn1 | ? | -16% | -19% | 32µM*
Nc1ncnc2nc[nH]c12.Nc1ncnc2nc[nH]c12.[Cl][Pt]([Cl])([Cl])[Cl] | -4%[11.4 µM] | · | · | 0%[11.4 µM]
COc1ccccc1N(C(=O)c1snc(C(N)=O)c1N)C(C(=O)NC1CCCC1)c1ccco1 (stereo not given) | ? | ? | 0%[0.00368 µM] | 1µM*
Cc1cccc(CSC2=NCCN2C(=O)c2ccc(Br)o2)c1 | ? | -9% | -6% | 32µM*
CCCn1c(NC(=O)c2ccccc2)nc2ccccc21 | ? | -3% | 5% | ?
COc1ccc(-c2cn3c(C)c(C(=O)Nc4cccc(C)n4)sc3n2)cc1 | 18% | -7% | -1% | 18%
OC(CCN1CCOCC1)(c1ccc(Cl)cc1)C1CCCCC1 (stereo not given) | ? | -3% | -11% | 16µM*
Cc1ccc(-n2nc3c(c2NC(=O)c2ccc4c(c2)OCO4)CS(=O)C3)cc1 (stereo not given) | 8% | -1% | 3% | 10%
c1ccc(CSc2nnc(-c3ccco3)n2Cc2ccco2)cc1 | · | -2% | -1% | 20%
CCOc1ccccc1N1CCN(S(=O)(=O)c2cccs2)CC1 | ? | -3% | 0% | 10µM*
Cc1ccc(S(=O)(=O)NC(=O)Nc2ncn[nH]2)cc1 | -1%[11.4 µM] | 0%[11.5 µM] | 0%[11.5 µM] | 7%[11.4 µM]
Cc1cc(NC(=O)c2ccccc2NS(=O)(=O)c2c(C)c(C)cc(C)c2C)no1 | ? | -2% | -2% | 32µM*
SMILES | TSHR ag | Caspase-1 inhib | Caspase-7 inhib | HEK293 cAMP cs
O=C(CSCc1cnn(-c2ccccc2)c1-n1cccc1)NCCN1CCOCC1 | 6% | 1% | -1% | 12%
FC(F)(F)c1ccccc1-c1nc(N2CCOCC2)c2ccccc2n1 | ? | -2% | -27% | 1µM*
Cc1ccccc1OCC(O)Cn1c(=N)n(CCN2CCOCC2)c2ccccc21 (stereo not given) | ? | -2% | -1% | 10µM*
CCC(=O)Nc1cccc(NC(=O)CSc2nnc(C(C)C)n2CC)c1 | ? | -2% | 4% | 13µM*
Cn1c(C(=O)Nc2ccc3c(c2)OCO3)cc2sccc21 | -14% | 1% | -2% | -14%
Cc1cc(C(=O)CSc2nnc(C3COc4ccccc4O3)n2C)c(C)n1-c1ccc(F)cc1 (stereo not given) | ? | -1% | -2% | 10µM*
CCC(C)(C(=O)NC1CCCC1)N(CC1CCCO1)C(=O)c1ccc2c(c1)OCO2 (stereo not given) | ? | 0% | 2% | ?
COC(=O)[C@@]1(Cc2ccc(F)cc2)[C@H]2c3cc(C(=O)N(C)C)n(Cc4ccc(O)c(OC)c4)c3C[C@H]2CN1C(=O)c1ccccc1 | ? | -6% | -10% | ?
CCCn1c(-c2ccc(F)cc2)nc2c(NCCCN(C)C)nc(C)nc21 | ? | 1% | 1% | 25µM*
c1ccc(-c2nc(N3CCN(c4ccccc4)CC3)nc(-n3ccnc3)n2)cc1 | ? | 2% | -1% | ?
O=C(Nc1ccc(Cl)cc1C(=O)Nc1ccc(Br)cn1)c1ccco1 | ? | 0% | -1% | 20µM*
CCOC(=O)C(C)Sc1nnc(-c2ccccc2O)n1-c1ccc(C)cc1 (stereo not given) | ? | 0% | -3% | 20µM*
CCCC[C@@H]1C[C@H]1C(NC(=O)Cc1ccccc1)c1ccc(Cl)cc1 (stereo not given in full) | ? | 0% | -2% | ?
Nc1ccn([C@@H]2O[C@H](COC(=O)C34CC5CC(CC(C5)C3)C4)[C@@H](O)[C@@H]2O)c(=O)n1 | -1%[11.4 µM] | -1%[11.5 µM] | -1%[11.5 µM] | -1%[11.4 µM]
Nc1ncnc2c1ncn2C1OC(COP(=O)(O)O)C(O)C1O (stereo not given) | · | 0% | 3% | ·
CCOC(=O)c1c(C)n(OCc2ccccc2)c2ccc3nonc3c12 | ? | · | ? | 10µM*
Cc1ccc(C)c2[nH]c(=O)c(CN(Cc3ccco3)C(=O)Nc3ccccc3)cc12 | ? | -1% | -3% | 20µM*
Clc1ccc([C@@H](c2ccccc2Cl)C(Cl)Cl)cc1 | 20µM* | · | · | 12%
CCC(c1nnnn1Cc1ccco1)N(Cc1cc2cc(C)cc(C)c2[nH]c1=O)CC1CCCO1 (stereo not given) | ? | -17% | -16% | 20µM*
O=C(CSc1nnc(-c2ccccn2)n1Cc1ccco1)c1ccc(Cl)cc1 | ? | 1% | -1% | 25µM*
CC1(C)CC(N2CCN(c3ccccc3)CC2)=CC(=[N+]2CCCC2)C1 | ? | 2% | -1% | 7.9µM*
Cc1ccc(-n2ncc3c(=O)n(CC(=O)OCc4ccccc4)cnc32)cc1 | ? | 1% | 0% | 25µM*
O=C(c1ccco1)c1nnn(Cc2ccccc2)c1-c1ccccc1 | ? | -4% | -4% | 32µM*
Cc1occc1-c1nnc(SCC(=O)Nc2ccccc2)n1CCc1ccccc1 | ? | -3% | -2% | ?
